The list is not random: actives were taken first. Their share in the collection is about 1.7%.
S1P2 blocker: blocks the human S1P2 receptor | O95136 | cell-based S1P2 antagonist assay, inhibition at 5 uM | inhibition, % at 5 µM | actives 0.21% (n = 97,000) | AID 736; in the data active means inhibition above about 45%;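 further: CRE beta-lactamase reporter cells expressing human S1P2 stimulated with S1P; 0% = agonist at EC80 alone and 100% = agonist plus reference antagonist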
Target sequence (O95136 whole entry, looked up): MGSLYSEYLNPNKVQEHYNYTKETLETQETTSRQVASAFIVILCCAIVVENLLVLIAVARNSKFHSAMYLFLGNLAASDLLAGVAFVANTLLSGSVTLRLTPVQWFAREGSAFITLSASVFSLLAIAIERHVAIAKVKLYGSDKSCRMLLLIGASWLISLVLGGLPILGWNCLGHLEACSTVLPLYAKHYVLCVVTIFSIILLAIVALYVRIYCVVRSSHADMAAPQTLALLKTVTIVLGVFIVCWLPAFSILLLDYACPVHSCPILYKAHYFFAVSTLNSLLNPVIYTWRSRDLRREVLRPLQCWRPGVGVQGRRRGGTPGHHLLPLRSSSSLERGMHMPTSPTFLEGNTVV
MRP resist rev: MRP-mediated drug resistance reversal. H69AR cells + 2 uM doxorubicin, CellTiter-Glo, 72 h. differential viability (reversal), % at 10 µM. actives 0.04% (n = 85,000);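 active means viability drop by adding the cancer drug above about 55%, with treated viability meeting a 40% cutoff, limit read from the data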;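 further: viability without doxorubicin minus viability with 2 µM doxorubicin for each compound; larger differential means the compound sensitizes cells more to doxorubicin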
GALR2 blocker: blocks the human galanin receptor 2; inhibition, % at 4 µM; GALR2-expressing cells, antagonist mode; actives 0.39% (n = 140,000); in the data active means inhibition above about 27%;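 further: cells stimulated with galanin 1-16 at roughly its EC80; 0% = agonist challenge control and 100% = basal control without agonist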
Target sequence (O43603 whole entry, looked up): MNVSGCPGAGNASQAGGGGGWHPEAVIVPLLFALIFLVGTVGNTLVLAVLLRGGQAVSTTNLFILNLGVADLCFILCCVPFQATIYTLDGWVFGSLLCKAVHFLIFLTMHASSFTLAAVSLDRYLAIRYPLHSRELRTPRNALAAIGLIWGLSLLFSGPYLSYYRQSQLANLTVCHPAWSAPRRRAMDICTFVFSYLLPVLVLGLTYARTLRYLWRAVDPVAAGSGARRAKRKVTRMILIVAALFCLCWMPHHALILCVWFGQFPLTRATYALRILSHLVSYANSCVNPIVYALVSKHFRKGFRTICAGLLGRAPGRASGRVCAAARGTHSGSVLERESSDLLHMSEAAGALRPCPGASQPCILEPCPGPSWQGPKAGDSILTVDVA
GALR2 ag: activates the human galanin receptor 2. O43603. GALR2-expressing cells, agonist activation read-out. activation, % (no concentration beside the values). actives 0.48% (n = 140,000). AID 803; in the data active means activation above about 5%, passing the limit was not always enough;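 further: 0% = vehicle buffer wells and 100% = reference agonist at full effect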
MRP1 act: MRP-1 activation; H69AR cells + doxorubicin, viability rescue, CellTiter-Glo; viability increase, % at 10 µM; actives 0.61% (n = 140,000); AID 799;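 active means viability gain under doxorubicin at or above a set limit, the compound median plus 3 SD, cut at about 4.7% in these data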;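 further: MRP-1 overexpressing cells given doxorubicin 25 µM after compound pretreatment; 18-22 h compound pretreatment then 72 h with doxorubicin before readout; 0% = doxorubicin-only wells and 100% = vehicle-treated cells without doxorubicin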
S1P2 agonist: S1P2 (human) receptor agonism | AID 729 | activation, % at 4.5 µM | S1P2-expressing cell line, agonist reporter read-out | actives 0.46% (n = 97,000) | O95136; in the data active means activation above about 16%;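 further: 0% = vehicle low control and 100% = maximal reference agonist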
Starred values were filed as active, the others as inactive; nt = not tested or not shown.

SMILES | S1P2 blocker | MRP resist rev | GALR2 blocker | GALR2 ag | MRP1 act | S1P2 agonist
O=C(NCCc1ccccc1)c1cccc([N+](=O)[O-])c1 | nt | nt | 1.1 | -2.0 | 3.7 | nt
O=C1/C(=C\c2ccco2)SC(=S)N1c1ccc(O)cc1 | nt | nt | -16.3 | 1.2 | 5.2* | nt
Cc1ccc(S(=O)(=O)N(Cc2cc3cccc(C)c3[nH]c2=O)c2ccccc2)cc1 | nt | nt | -2.7 | 0.4 | 1.4 | nt
CC1Nc2nc(N(C)C)[nH]c(=O)c2NC1C (configuration not stated) | nt | nt | -1.4 | -2.1 | -1.2 | nt
CCOC(=O)Cc1nc2ccccc2[nH]1 | -11.3 | 7.2 | 5.0 | 5.4* | -0.1 | -5.3
COc1ccc(C(=O)C(CO)Oc2ccccc2OC)cc1OC (configuration not stated) | 13.1 | nt | -7.5 | -1.7 | -1.4 | 19.2*
COCCCn1c(=NC(=O)c2ccncc2)c(C#N)cc2c(=O)n3cccc(C)c3nc21 | nt | nt | -12.6 | 5.6* | -4.5 | nt
COc1ccc(N2CCN(c3ncnc4c3[nH]c3ccccc34)CC2)cc1 | 62.8* | 11.1 | 14.5 | -0.4 | -1.4 | -2.8
O=C1SC(c2ccccc2)=N/C1=C/c1ccco1 | 22.5 | 25.9 | -17.8 | -0.7 | -1.1 | 58.7*
Cc1ccc(C(=O)N/C(=C\c2ccc(Cl)cc2)C(=O)NCC2CCCO2)cc1 (configuration not stated) | nt | nt | 1.4 | -0.9 | -1.7 | nt
Nc1nc(Cl)cc(N2CCC(c3cc(-c4ccc(Cl)cc4)n[nH]3)CC2)n1 | 81.6* | nt | 6.0 | -0.6 | -6.9 | -8.9
CCc1ccc(/C=C2\SC(=S)N(CCCC(=O)Nc3nccs3)C2=O)cc1 | nt | nt | 2.4 | -2.9 | -1.8 | nt
O=C(CN(c1cccc(Cl)c1)S(=O)(=O)c1ccc(Cl)cc1)N1CCc2ccccc2C1 | nt | nt | 10.7 | -2.4 | -2.3 | nt
O=C(CSc1nnnn1C1CCCC1)NCc1ccccc1 | 14.9 | -13.5 | -3.2 | -0.5 | -2.0 | -2.6
c1ccc(N2N=C(c3cccs3)CC2c2ccco2)cc1 (configuration not stated) | -49.4 | nt | -0.1 | 56.9* | -3.5 | 46.9*
Oc1c(C(c2cccs2)N2CCN(c3ccccc3)CC2)sc2ncnn12 (configuration not stated) | -5.9 | -1.5 | 1.2 | -5.1 | 13.7* | -7.4
O=C1CC(N2CCC(O)(c3ccc(Br)cc3)CC2)C(=O)N1c1ccc(Cl)cc1 (configuration not stated) | nt | nt | 15.2 | -1.1 | 6.3* | nt
Cc1nnc(C)n1/N=C/c1ccccn1 | 18.8 | -9.4 | -2.9 | -2.5 | -2.1 | -10.0
Cc1ccc2nc(SCCCCOc3ccccc3)[nH]c2c1 | 8.6 | nt | 7.3 | -2.0 | 0.1 | -1.8
Cc1ccc(Cn2c(SCC(=O)N/N=C/c3ccc(C)o3)nc3ccccc32)cc1 | -5.7 | nt | 5.9 | -1.7 | 4.7* | -6.1
O=C(CCC1CCCC1)Nc1nnc(-c2ccc3c(c2)OCO3)s1 | nt | nt | -10.9 | -1.9 | -2.1 | nt
Cc1nnc(NC(=O)c2ccco2)s1 | -10.3 | -0.3 | 10.6 | -1.0 | 5.6* | -0.6
O=C(CC12CC3CC(CC(C3)C1)C2)N1CCN(S(=O)(=O)c2cccs2)CC1 | nt | nt | -3.7 | 0.1 | -2.2 | nt
CCc1ccc2nc(Nc3nc(COC)cc(=O)[nH]3)nc(C)c2c1 | -19.3 | nt | -1.5 | -1.3 | -6.3 | 19.3*
Cc1ccc(NC(=O)c2cccs2)cc1S(=O)(=O)Nc1cccc(Cl)c1 | nt | nt | -2.6 | -2.1 | 2.5 | nt
SMILES | S1P2 blocker | MRP resist rev | GALR2 blocker | GALR2 ag | MRP1 act | S1P2 agonist
Cc1[nH]c(=O)[nH]c(=O)c1NS(=O)(=O)c1ccccc1 | nt | nt | -25.1 | 0.1 | 0.0 | nt
COc1ccc(N2C(=O)CC(N3CCC(O)(c4ccc(Br)cc4)CC3)C2=O)cc1 (configuration not stated) | 5.5 | 9.5 | 15.7 | -1.4 | -0.5 | -8.6
Cc1nnc(NC(=O)COc2ccccc2)s1 | -4.9 | 0.9 | -4.7 | -0.3 | 5.1* | -5.5
Cc1nn(Cc2c(F)c(F)c(F)c(F)c2F)c(C)c1NC(=O)c1ccc(COc2ccc(F)cc2)o1 | 13.8 | nt | -1.7 | -1.4 | 6.7* | -8.0
CCCCC(=O)NC(NC(=S)N1CCCCCC1)C(Cl)(Cl)Cl (configuration not stated) | nt | nt | 19.4 | -0.4 | -0.4 | nt
CSc1ncc(Cl)c(C(=O)Nc2nnc(SC)s2)n1 | 6.5 | 1.0 | 13.2 | -1.8 | 9.1* | -4.8
C=CCn1c(N)c(C(=O)Nc2cccc(C)c2)c2nc3ccccc3nc21 | -49.7 | nt | -6.6 | 14.5* | -3.9 | 51.8*
COc1ccc(-c2cc(-c3ccccc3)c(C#N)c(S(C)(=O)=O)n2)cc1 | 10.2 | -0.9 | -1.1 | -2.0 | -3.7 | 5.8
O=C(Nc1ncc(Cc2ccccc2Cl)s1)c1ccc(-c2cccc([N+](=O)[O-])c2)o1 | nt | nt | -2.8 | -0.8 | 5.2* | nt
NS(=O)(=O)c1ccc(N2N=C(c3ccc(Br)cc3)CC2c2ccc(F)cc2)cc1 (configuration not stated) | -114.7 | nt | -38.1 | 155.9* | -2.6 | 161.0*
COc1ccc2c(c1)SCC/C2=C\CN1C(=O)CCC1=O | nt | nt | -2.0 | -1.1 | -2.3 | nt
O=C(CCn1cnc2ccccc2c1=O)Nc1nc(-c2ccc(Br)cc2)cs1 | nt | nt | -5.3 | 7.9* | 0.1 | nt
CCOc1ccc(-c2nc(C#N)c(NCC(C)C)o2)cc1 | 5.5 | 5.7 | -4.6 | 0.1 | 6.8* | 4.6
CN(C)CCCn1c(SCC(=O)N2c3ccccc3Sc3ccccc32)nc2ccccc2c1=O | nt | nt | -11.4 | 3.4 | -6.5 | nt
COc1ccc(-n2nc(C(=O)NCC(=O)Nc3ccccn3)c3ccccc3c2=O)cc1Cl | -2.7 | nt | -3.5 | -0.2 | -5.9 | -6.2
O=C(NC(=S)Nc1ccccc1N1CCCC1)c1ccc(-c2cccc([N+](=O)[O-])c2)o1 | -0.1 | 21.5 | 2.9 | -3.1 | -1.8 | -8.0
Cc1cc(/C=C2\SC(=S)NC2=O)c(C)n1C | 7.5 | nt | -3.3 | -2.6 | 5.5* | -3.3
COc1ccc(CCC(=O)NCCCNC(=O)CCc2ccc(OC)cc2)cc1 | nt | nt | 1.4 | -0.8 | -0.1 | nt
O=C(NCc1ccco1)C1(c2ccc(Br)cc2)CCCC1 | -1.8 | 18.1 | -14.7 | -1.4 | -1.8 | -1.2
COc1ccc(-c2nnc3ccc(SCC(=O)Nc4nc5ccccc5s4)nn23)cc1OC | nt | nt | -2.5 | -0.3 | -0.7 | nt
COc1ccccc1/C=C1\SC(=S)N(Nc2nc(C)cc(C)n2)C1=O | -2.5 | nt | -2.5 | -2.8 | -0.9 | -12.1
CCOc1cc(-c2c(C#N)c(N)nc3c2CCc2ccccc2-3)ccc1O | nt | nt | 13.3 | -0.2 | -4.4 | nt
CN(C)c1ccc(/C=N/NC(=O)CN2CCN(c3ccc(F)cc3)CC2)cc1 | nt | nt | 14.1 | -0.6 | -1.5 | nt
O=C1SC(SCc2ccccc2)=N/C1=C\c1ccco1 | 11.2 | -23.5 | 12.3 | -2.0 | -1.6 | -8.5
Cc1ccc(C23CC4CC(CC(C(=O)OCC(=O)NC5CCS(=O)(=O)C5)(C4)C2)C3)cc1 (configuration not stated) | nt | nt | 3.2 | 1.1 | -3.4 | nt
N#CCSc1nc2cc(C(=O)N3CCCC3)ccc2c(=O)n1Cc1ccccc1 | -2.8 | nt | -3.7 | 1.4 | -1.1 | 0.1
CCOc1ccc(C(=O)Nc2ccccc2N2CCCC2)cc1 | 1.5 | -20.3 | 17.1 | -0.7 | -2.4 | -7.5
Cc1ccc(/C=C2\SC(=S)N(CCCC(=O)Nc3ccccn3)C2=O)cc1 | 21.2 | nt | -8.7 | -0.3 | 6.8* | -3.6

Bioassay records (PubChem BioAssay)
